# Measured values: the supplement of paper PMC10338343
# ± gives the standard deviation.
# How the values were obtained:
# [1] = system: MILI (PIWIL2) piRISC loaded with L1MC piRNA (26 nt); test: pre-steady-state target cleavage rate (min^-1); guide: L1MC piRNA 5'p-UAACUAAAUACUAUGCAAGCUGUAGG; higher = faster piRNA-guided slicing of the target;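 also: 1 nM active piRISC with 0.1 nM target library at 33 °C single turnover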
# How it was run: (§1)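 Three pooled Cleave-'n-Seq trials supplied the data, with k3 capped at 0.0001 min^-1. In each, […] transcribed, DNA-blocked target RNA library and 1 nM active affinity-purified piRISC with one synthetic guide reacted in HEPES–potassium acetate buffer at 33 °C for 0–8 or 0–960 min, with or without 500 nM GTSF1 partner protein. Uncleaved targets were sequenced and normalised to depth and to weakly complementary targets. A burst-and-steady-state fit provided the pre-steady-state cleavage rate.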
# [2] = system: EfPiwi piRISC loaded with L1MC piRNA (26 nt); test: pre-steady-state target cleavage rate (min^-1); auxiliary factor: 500 nM Ephydatia muelleri Gtsf1; guide: L1MC piRNA 5'p-UAACUAAAUACUAUGCAAGCUGUAGG; MIWI and MILI are mouse PIWI proteins and EfPiwi is from a freshwater sponge; tags in brackets are library labels; higher = faster piRNA-guided slicing of the target
# How it was run: as §1
# [3] = auxiliary factor: 500 nM mouse GTSF1
# [4] = auxiliary factor: none (no GTSF1)
Sequence,"pre-steady-state target cleavage rate [1, 3]","pre-steady-state target cleavage rate [1, 4]",pre-steady-state target cleavage rate [2]
UCCUGGUACAGCUUGCAUAGUAUUUAGUGUA,0.143 ± 0.021,0.00896 ± 0.0033,0.00435 ± 0.0027
UCCUGGUAGACCUUGCAUAGUAUUUAGUUA,0.221 ± 0.022,0.00488 ± 0.0036,0.0182 ± 0.0065
UCCUGGAUCAGCUUGCAUAGUAUUGUAGUUA,0.176 ± 0.018,0.00992 ± 0.0032,0.00652 ± 0.0027
UCCUCGCUACAGCUUGCAUAGUAUUUAGUUA,0.276 ± 0.02,0.00839 ± 0.0032,0.0505 ± 0.017
UCCUCCAACAGCUUGCAUAGUUUUUAGUUA,0.0522 ± 0.0087,0.00502 ± 0.0021,0.0119 ± 0.0041
UCCUGGAUGUGCUUCAUAGUAUUUAGUUA,0.046 ± 0.01,0.00455 ± 0.002,0.00929 ± 0.0056
UCCUCCUACAGCUUACAUAGUAUUUAGUUA,0.276 ± 0.016,0.00586 ± 0.0026,0.106 ± 0.028
UCCUGGAUCAGCCUGCAUAGUAUUUAGUUA,0.244 ± 0.026,0.0068 ± 0.0031,0.0209 ± 0.006
UCCUCCUACAGCUUGCUUAGUAUAUAGUUA,0.271 ± 0.024,0.00356 ± 0.0021,0.0127 ± 0.0069
UCCUGGAUGAGAUUGCAUAGUAUUUAGUUA,0.153 ± 0.014,0.011 ± 0.0024,0.00463 ± 0.0025
UCCUCCUACAGGUUGCAUAGUAUAUAGUUA,0.219 ± 0.022,0.00587 ± 0.0019,0.0129 ± 0.0046
UCCUGCUACAGCUUGCAUAGUAGUUUAGUUA,0.239 ± 0.032,0.0034 ± 0.0024,0.00695 ± 0.0028
UCCUGGAUGAGCUUGCAUAUUAUUUAGUUA,0.0637 ± 0.0072,0.00304 ± 0.003,0.00658 ± 0.0032
UCCUGGAACAGCUUGCAUUGUAUUUAGUAA,0.17 ± 0.02,0.00563 ± 0.0025,0.00646 ± 0.0024
UCCUGGAUCAGCUUGACAUAGUAUUUAGUUA,0.171 ± 0.019,0.00343 ± 0.0024,0.014 ± 0.0043
UCCUGGAUGUCCGUGCAUAGUAUUUAGUUA,0.0403 ± 0.011,0.00675 ± 0.0027,0.00483 ± 0.0024
UCCUGGUACAGCUUGCAAACUAUUUAGUUA,0.0345 ± 0.007,0.00378 ± 0.0028,0.00276 ± 0.0022
UCCUGGUACAGCUUGCAUAGUCUUUAGUUA,0.152 ± 0.025,0.00831 ± 0.003,0.00738 ± 0.0024
UCCUGGUACAGCUGCAUAGUAUUUAGUUA,0.23 ± 0.016,0.0103 ± 0.0029,0.00843 ± 0.0034
UCCUGCUACAGCUUGCAUAUUAUUUAGUUA,0.11 ± 0.016,0.00413 ± 0.0024,0.0119 ± 0.0034
UCCUUCUACAGCUUGCAUAGUAUUUAGUUA,0.3 ± 0.015,0.0105 ± 0.0029,0.119 ± 0.035
UCCUGGUACACCUUGCAUAGUAUUUAGUAA,0.182 ± 0.043,0.00413 ± 0.0031,0.00351 ± 0.0028
UCCUGCUACACUUGCAUAGUAUUUAGUUA,0.268 ± 0.021,0.00611 ± 0.0023,0.00903 ± 0.0027

Sequence,"pre-steady-state target cleavage rate [1, 3]","pre-steady-state target cleavage rate [1, 4]",pre-steady-state target cleavage rate [2]
UCCUCCUACUCGUUGCAUAGUAUUUAGUAA,0.176 ± 0.024,0.00408 ± 0.0019,0.00477 ± 0.0029
UCCUCCUACAGCUUGCAUAGUAUUUAGGUUA,0.251 ± 0.045,0.00312 ± 0.0031,0.00552 ± 0.0017
UCCUCCUACAGCAUGCAUAGUUUUUAGUUA,0.0554 ± 0.01,0.00447 ± 0.002,0.00379 ± 0.0028
UCCUGGAUGAUCUUGCAUAGUAUUUAGUUA,0.145 ± 0.016,0.00813 ± 0.003,0.0779 ± 0.023
UCCUCCUACAGCUUGCAUAGAUUUUAGUUA,0.0522 ± 0.012,0.00358 ± 0.002,0.0032 ± 0.002
UCCUGGAUCAGCUUGCAUAGUAAUUAGUUA,0.233 ± 0.013,0.0101 ± 0.0024,0.0264 ± 0.0082
UCCUGCUAGAGCAUGCAUAGUAUUUAGUUA,0.226 ± 0.018,0.00708 ± 0.0024,0.00618 ± 0.0015
UCCUGGAUGUGCUUGCAUAGUAUUUAGUUA [g2:g20:cont:t1A],0.142 ± 0.013,0.00984 ± 0.0023,0.015 ± 0.0046
UCCUCCUACAGCUUCCAAAGUAUUUAGUUA,0.13 ± 0.019,0.0037 ± 0.0022,0.00527 ± 0.0019
UCCUGCUACAGCUCGCAUAGUAUUUAGUUA,0.264 ± 0.015,0.00757 ± 0.0027,0.0122 ± 0.0028
UCCUGGAACAGCUUGCAUAGUAUUAAGUUA,0.212 ± 0.024,0.00457 ± 0.0019,0.00549 ± 0.0022
UCCUGGUACAUCUUGCAUAGUAUUUAGUUA,0.237 ± 0.018,0.00962 ± 0.0032,0.0254 ± 0.01
UCCUCCACAGCUUGCAUAGUAUUUAGUUA,0.248 ± 0.014,0.00686 ± 0.0018,0.0564 ± 0.018
UCCUGGAUGAGCGUGCAUAGUAUUUAGUUA,0.186 ± 0.018,0.0113 ± 0.003,0.0239 ± 0.0062
UCCUGGAUGUCCUUGCAUAGUAUUUGGUUA,0.0891 ± 0.016,0.00707 ± 0.0022,0.00366 ± 0.0027
UCCUGCUACACGAUGCAUAGUAUUUAGUUA,0.241 ± 0.022,0.00624 ± 0.0023,0.00905 ± 0.0024
UCCUCCUACAGCUUGCAUAGUAUUAAGUUA,0.178 ± 0.026,0.00415 ± 0.0024,0.00589 ± 0.0029
UCCUGCUACUGCUUGCUUAGUAUUUAGUUA,0.202 ± 0.022,0.00589 ± 0.002,0.0076 ± 0.0022
UCCUGGAUGAGCUUGCAUAGUAUUCAGUUA,0.136 ± 0.026,0.00552 ± 0.0023,0.00256 ± 0.0023
UCCUGGAUGUGCUUGCAUAGUAGUUUAGUUA,0.0704 ± 0.017,0.00921 ± 0.0027,0.0051 ± 0.0034
UCCUCCUACAGCUUGCAUAGUGUUUAGUUA,0.211 ± 0.017,0.00543 ± 0.0025,0.0149 ± 0.0041
UCCUGGAACAGCUUGCUUAGUAUUUUGUUA,0.167 ± 0.025,0.00339 ± 0.0024,0.00494 ± 0.0028
UCCUCCUACUGCUUGCAAAGUAUUUAGUUA,0.138 ± 0.011,0.00644 ± 0.0018,0.0558 ± 0.017
